In PubChem BioAssay (NCI) one finds growth data, which are given here for eight molecules.

SMILES strings stand for the structures. The panel holds about 83,000 compounds, 20% with a hit somewhere; the sample as a whole holds those more often.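 Negative percent growth values reflect cell death: -40 means 40% of the cells present at the start died, and -100 means all died.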 A number with no mark means an inactive call. Active and inactive are the calls of the source. Rule for the calls: active = growth percent below 10; inactive = the rest.

Among the test systems are NCI-H23 lung; NCI-H226 lung; NCI-H322M lung; HOP-62 NSCLC; NCI-H460 lung; HOP-92 NSCLC; NCI-H522 lung; A549/ATCC NSCLC; 786-0 renal; COLO 205 colon; DU-145 prostate; K-562 leukemia; MALME-3M melanoma; MDA-MB-231 breast; RXF 393 renal; SF-268 CNS; SF-295 CNS; SF-539 CNS; UACC-257 melanoma; M14 melanoma.
Common to all, as to assay: NCI-60 one-dose screen, 48 h (100 = growth as untreated, 0 = no growth, -100 = all killed)
Holding throughout (conditions): 10 µM unless noted

As to `CN(C)C(C(N)=O)c1ccc(Cl)cc1` (stereo not given), the growth was 104% in the test with NCI-H23 lung; 103% in the test with NCI-H226 lung; 103% in the test on NCI-H322M lung; 99.6% in the test with HOP-62 NSCLC; 109% in the test with NCI-H460 lung; 71.4% in the test on HOP-92 NSCLC. The growth in the test with NCI-H522 lung is 96.1%; with A549/ATCC NSCLC it was 96.6%; in the test with 786-0 renal, 96.1%; in the test with COLO 205 colon, 110%; in the test on DU-145 prostate, 107%; in the test with K-562 leukemia, 98.8%. Also, the growth in the test on MALME-3M melanoma is 103%; in the test with MDA-MB-231 breast, 98.3%; in the test with RXF 393 renal, 118%; with SF-268 CNS, 102%; in the test with SF-295 CNS it was 100%; in the test on SF-539 CNS, 99.5%. In addition, the growth was 95.5% in the test on UACC-257 melanoma and 96.7% in the test with M14 melanoma.

Regarding `N#Cc1cc(-c2nc3ccccc3s2)c(=O)n(NS(=O)(=O)c2ccc(Cl)cc2)c1N`, the growth in the test on NCI-H23 lung is 94.9%; with NCI-H226 lung it was 80.8%; in the test on NCI-H322M lung, 102%; in the test with HOP-62 NSCLC, 89.6%; with NCI-H460 lung, 105%; in the test with HOP-92 NSCLC, 98.6%. The growth was 96.3% with NCI-H522 lung; 117% in the test on A549/ATCC NSCLC; 105% with 786-0 renal; 122% in the test on COLO 205 colon; 110% in the test with DU-145 prostate; 96.7% with K-562 leukemia. Also, the growth was 105% in the test on MALME-3M melanoma; 87.2% with MDA-MB-231 breast; 109% with RXF 393 renal; 97.8% in the test with SF-268 CNS; 110% in the test with SF-295 CNS; 93.9% in the test with SF-539 CNS. The figures for the growth with UACC-257 melanoma and in the test with M14 melanoma were 111% and 97.5%, respectively.

With `CC1NC(=S)NC(=O)/C1=C/c1cc(=O)oc2c1ccc1ccccc12` (stereo not given), the growth was 93.8% with NCI-H23 lung; 86.1% with NCI-H226 lung; 101% with NCI-H322M lung; 82.1% in the test on HOP-62 NSCLC; 102% in the test on NCI-H460 lung; 75.9% in the test with HOP-92 NSCLC. The growth is 73.8% with NCI-H522 lung; 81.3% in the test with A549/ATCC NSCLC; 107% in the test on 786-0 renal; 104% in the test on COLO 205 colon; 108% in the test with DU-145 prostate; 94.6% with K-562 leukemia. The growth in the test with MALME-3M melanoma was 90.9%; with MDA-MB-231 breast, 95.1%; in the test with RXF 393 renal it was 101%; in the test with SF-268 CNS, 97%; with SF-295 CNS, 100%; in the test with SF-539 CNS, 96.8%. The figures for the growth in the test on UACC-257 melanoma and in the test on M14 melanoma were 80.5% and 94.9%, respectively.

On to `COc1ccc(/C=N/C2=C(C#N)C(c3ccccc3[N+](=O)[O-])c3ccc4ccccc4c3O2)cc1` (stereo not given), for which the growth in the test on NCI-H23 lung is 79%; in the test with NCI-H226 lung it was 70.4%; in the test with NCI-H322M lung, 90.6%; in the test with HOP-62 NSCLC, 103%; in the test with NCI-H460 lung it was 91.4%; in the test with HOP-92 NSCLC it was 97.1%. In addition, the growth was 88.1% with NCI-H522 lung; 99.8% in the test on A549/ATCC NSCLC; 101% with 786-0 renal; 104% with COLO 205 colon; 100% in the test with DU-145 prostate; 80.2% in the test on K-562 leukemia. Further, the growth in the test with MALME-3M melanoma was 89.8%; in the test with MDA-MB-231 breast, 77.7%; with RXF 393 renal it was 109%; in the test on SF-268 CNS it was 87.4%; in the test on SF-295 CNS, 94.9%; in the test with SF-539 CNS it was 97.3%. The results for the growth in the test with UACC-257 melanoma and in the test on M14 melanoma were 102% and 90.4%, respectively.

With `O=C(OC(OC(=O)c1cc(Cl)cc(Cl)c1)c1cccc2ccccc12)c1ccccc1` (stereo not given), the growth with NCI-H23 lung is 93.6%; with NCI-H226 lung it was 98.7%; with NCI-H322M lung, 101%; in the test with HOP-62 NSCLC it was 99.5%; in the test on NCI-H460 lung, 107%; with HOP-92 NSCLC, 101%. The growth with NCI-H522 lung was 80.4%; with A549/ATCC NSCLC, 92.6%; with 786-0 renal, 101%; in the test on COLO 205 colon it was 112%; in the test on DU-145 prostate, 103%; with K-562 leukemia it was 92.1%. Moreover, the growth with MALME-3M melanoma is 91%; in the test on MDA-MB-231 breast it was 95.5%; with RXF 393 renal, 110%; with SF-268 CNS it was 94.8%; with SF-295 CNS, 107%; in the test with SF-539 CNS, 103%. The figures for the growth with UACC-257 melanoma and with M14 melanoma were 96.1% and 101%, respectively.

Consider `COC(=O)CCCCCCCCC1(C)C=CC(C(C)O)=CC1` (stereo not given), for which the growth in the test on NCI-H23 lung is 96.2%; in the test with NCI-H226 lung it was 97%; in the test with NCI-H322M lung, 109%; in the test on HOP-62 NSCLC it was 101%; in the test with NCI-H460 lung, 111%; in the test with HOP-92 NSCLC, 93.2%. Moreover, the growth with NCI-H522 lung was 89%; with A549/ATCC NSCLC it was 94%; with 786-0 renal, 108%; with COLO 205 colon, 111%; in the test on DU-145 prostate, 110%; in the test on K-562 leukemia, 84.5%. In addition, the growth with MALME-3M melanoma was 105%; with MDA-MB-231 breast it was 110%; with RXF 393 renal it was 107%; with SF-268 CNS it was 105%; in the test on SF-295 CNS, 109%; in the test on SF-539 CNS, 112%. For the same molecule, the results for the growth in the test with UACC-257 melanoma and with M14 melanoma were 108% and 110%, respectively.

Regarding `CCNC(=S)NNC(=O)c1cc2ccc1CCc1ccc(cc1)CC2`, the growth is 97.7% in the test with NCI-H23 lung; 106% with NCI-H226 lung; 95.1% in the test with NCI-H322M lung; 101% in the test with HOP-62 NSCLC; 103% with NCI-H460 lung; 97.2% in the test with HOP-92 NSCLC. The growth with NCI-H522 lung is 92.7%; in the test on A549/ATCC NSCLC, 101%; in the test with 786-0 renal, 106%; in the test on COLO 205 colon it was 107%; in the test on DU-145 prostate it was 103%; with K-562 leukemia, 100%. The growth was 101% with MALME-3M melanoma; 100% in the test with MDA-MB-231 breast; 109% in the test with RXF 393 renal; 95.4% in the test on SF-268 CNS; 93.2% with SF-295 CNS; 101% in the test on SF-539 CNS. The growth is 109% in the test with UACC-257 melanoma and 95% with M14 melanoma.

Regarding `CC(=O)OC1CCC2(C)C(CCC3C4CC=C(C(C)=O)C4(C)OC(=O)CC32)C1` (stereo not given), the growth was 34.7% in the test with NCI-H23 lung; 45% in the test with NCI-H226 lung; 95.7% with NCI-H322M lung; 61% in the test with HOP-62 NSCLC; 78.1% in the test with NCI-H460 lung; -21.2% (active) with HOP-92 NSCLC. In addition, the growth in the test with NCI-H522 lung was -81.1% (active); with A549/ATCC NSCLC, 59.1%; in the test with 786-0 renal, 64%; in the test on COLO 205 colon, 2.72% (active); in the test with DU-145 prostate it was 38.2%; in the test on K-562 leukemia, -12.4% (active). Further, the growth with MALME-3M melanoma is -25.6% (active); in the test on MDA-MB-231 breast it was 35.3%; in the test on RXF 393 renal, -60.5% (active); with SF-268 CNS, 53%; with SF-295 CNS it was 73.1%; in the test with SF-539 CNS, 61.7%. In addition, the growth in the test on UACC-257 melanoma is -74.9% (active); with M14 melanoma, -31.6% (active).
